An excerpt weighted towards active compounds, which were near 6.1% of everything screened.
D3 ag – activates the human D3 dopamine receptor. D3R DiscoveRx beta-arrestin cells, luminescence, 90 min. max activation, %. actives 0.58% (n = 410,000); in the data active = max activation above about 30%; note: 0% is about no effect
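Agonist-mode cell screen: cells plated at 1500/well and incubated overnight at 37 °C, then exposed to library compounds for 90 min at 37 °C. Detection reagent was added for 30–60 min at room temperature, and luminescence was read.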
D1 agonist – human D1 receptor agonism; P21728; HEK293 T-REx D1 cells, calcium flux, agonist mode; activation, % at 2 µM; actives 1% (n = 360,000); in the data active = activation above about 30%; note: 0% is about no effect
Target sequence (P21728 whole entry, looked up): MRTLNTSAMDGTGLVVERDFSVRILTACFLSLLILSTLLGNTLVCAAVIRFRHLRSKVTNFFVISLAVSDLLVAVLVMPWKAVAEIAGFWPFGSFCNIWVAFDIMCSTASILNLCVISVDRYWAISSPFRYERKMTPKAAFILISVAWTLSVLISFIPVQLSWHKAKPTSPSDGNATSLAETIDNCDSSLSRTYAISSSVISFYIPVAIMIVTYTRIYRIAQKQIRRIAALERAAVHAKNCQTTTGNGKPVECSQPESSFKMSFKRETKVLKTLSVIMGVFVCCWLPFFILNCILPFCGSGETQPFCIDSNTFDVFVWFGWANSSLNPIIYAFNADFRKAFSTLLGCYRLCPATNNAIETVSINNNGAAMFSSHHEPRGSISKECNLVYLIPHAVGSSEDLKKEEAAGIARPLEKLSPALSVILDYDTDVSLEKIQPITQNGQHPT
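Agonism was scored from calcium flux recorded over 180 s (1 read/s) after pintool compound addition, following a 10-cycle baseline. Cells were inducible force-coupled HEK293 TREx D1, plated overnight at 30 C and loaded with no-wash calcium dye.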
D1 antagonist – human D1 dopamine receptor antagonism. P21728. HEK293 TREx D1 cells, calcium flux, dopamine EC80; active compounds read low. activity change, negative = inhibition, % at 10 µM. actives 3.2% (n = 360,000); in the data active = activity change below about -30%; note: % is set by controls: 0 for no effect and ±100 for the full control effect
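Allosteric or orthosteric antagonism assessed as attenuation of the calcium response to EC80 dopamine, added 180 s after compound, in induced HEK293 Trex D1 cells loaded with no-wash calcium dye.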
DRD3 antagonist – antagonists of human D3 dopamine receptor | D3R cells, DiscoveRx beta-arrestin luminescence, antagonist mode; active compounds read low | max response, negative = inhibition, % | actives 2.5% (n = 360,000) | AID 652054; in the data active = max response below about -50%; note: % is set by controls: 0 for no effect and ±100 for the full control effect
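Cells expressing the human receptor were seeded at 1500 cells/well, incubated overnight at 37 degrees C in 5% CO2, then exposed to library compounds with dopamine controls for 90 minutes at 37 degrees C before luminescent detection.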
D1 PAM – human D1 dopamine receptor positive modulation | HEK293 TREx D1 cells, calcium flux, dopamine EC20 potentiation | actives 0.036% (n = 360,000) | potentiation, % at 10 µM | AID 504651 | P21728; in the data active = potentiation above about 30%; note: 0% is about no effect
* = called active by the depositor; ? = inconclusive; . = no result given.

SMILES | D3 ag | D1 agonist | D1 antagonist | DRD3 antagonist | D1 PAM
COc1ccc(C(=O)Nn2c(C)nnc2-n2nc(C)cc2C)cc1OC | -4 | -2 | -31* | 14 | 3
CCN(CC)S(=O)(=O)c1ccc(NC(=O)c2c(C)oc3ncnc(N4CCOCC4)c23)cc1 | 3 | 0 | -10 | . | -2
Cc1ccc(C(=O)c2cn(Cc3ccccc3C)c3nc(C)ccc3c2=O)cc1 | 2 | 7 | 8 | . | 0
NC(CS(=O)O)C(=O)O (stereo not given) | 6 | . | . | -24 | .
Cc1cccc(C(=O)Nc2ccc(-c3nc4ccccc4s3)cc2Cl)c1 | 18 | 2 | 1 | . | 0
Cn1c(=O)oc2cc(S(=O)(=O)N3CCC(C(=O)N4CCN(c5cccc(Cl)c5)CC4)CC3)ccc21 | 9 | 19 | -31* | . | -4
CCc1ccc(OCC(=O)N(Cc2cccs2)c2ccc(Cl)cc2)cc1 | -5 | 23 | 17 | . | -1
CC(=O)c1ccc(N2CCN(S(=O)(=O)c3ccc4c5c3CC(=O)N5CC(C)S4)CC2)cc1 (stereo not given) | -15 | 7 | -57* | -11 | -13
C=CCN1C(=O)C(CC(=O)Nc2ccc(C)cc2)SC1=Nc1c(C)n(C)n(-c2ccccc2)c1=O (stereo not given) | 1 | 1 | -1 | 10 | 0
COc1cc(C(=O)OC(C)CN2C(C)CCCC2C)cc(OC)c1OC (stereo not given) | 4 | 2 | -12 | 15 | -3
COc1cc(CN2CCC(C(=O)NC(c3ccc(F)cc3)c3ncccc3C)CC2)cc(OC)c1 (stereo not given) | -20 | . | . | 0 | .
CC(C)CCNCC(O)CON=C1c2ccccc2-c2ccccc21 (stereo not given) | -1 | 50* | 8 | 8 | 4
COc1ccc(S(=O)(=O)Cc2ccc(C(=O)NC3CCCCC3)o2)cc1 | 4 | 0 | -9 | 1 | 2
COc1ccc(CCC(=O)NCc2nc3cccnc3n2Cc2ccc(F)cc2)cc1 | -8 | 1 | 28 | . | 3
Nc1cc2c(cc1Br)-c1ccccc1C2=NO | 6 | . | . | 1 | .
CC(C(=O)NCC1CCCCC1)N1CCc2ccccc2C1 (stereo not given) | -11 | 1 | 11 | -77* | -3
COc1ccc2c(c1)C(=O)N(c1ccccc1C)C(=O)C2(C)C | 0 | -3 | -8 | -1 | 4
O=C(CN1CCC(C(=O)c2ccc3c(c2)OCCO3)CC1)Nc1ccccc1C(F)(F)F | 7 | 3 | -12 | -4 | -11
Cc1c(C)n(Cc2ccccc2)c2ccc(C(=O)N3CCN(c4ccc(F)cc4)CC3)cc12 | 4 | 1 | -74* | . | 2
Cc1ccccc1C(OCCN(C(C)C)C(C)C)c1ccccc1 (stereo not given) | -10 | 7 | 11 | -5 | -3
CN1CCCN(C(=O)c2cccc(Cl)c2)CC1 | -15 | 6 | 17 | 3 | 2
O=C(O)c1ccc(C2CCCCC2)cn1 | -9 | 2 | -17 | -95* | 2
CCOc1ccc(-c2nnc(NC(=O)CCCOc3cccc(C)c3)o2)cc1 | 2 | 4 | -33* | 0 | 3
Cc1c(Cl)c(-c2n[nH]c(=S)n2Cc2ccco2)nn1C | -1 | 2 | 4 | -54* | 0
CC(C)(C)NC(=O)CN(C(=O)C1CSC(=O)C1)c1ccc2c(c1)OCCO2 (stereo not given) | -1 | -1 | -36* | ? | 1
SMILES | D3 ag | D1 agonist | D1 antagonist | DRD3 antagonist | D1 PAM
S=C1NCCc2ccc(Cl)cc2C1c1ccccc1 (stereo not given) | -3 | 5 | 3 | -62* | -6
CCC(=O)c1c[nH]c(C(=O)N2CCN(c3ccccc3)CC2)c1 | -3 | 1 | -3 | -10 | -1
O=C(CSc1ccc(-c2ccc(Cl)cc2)nn1)N1CCCc2ccccc21 | 5 | 6 | -34* | -12 | -6
CC(C)NC[C@H](O)c1ccc(O)c(O)c1 | 14 | -1 | -2 | 2 | -2
Oc1ccc(Nc2nc(-c3ccccc3)nc3ccccc23)cc1 | -4 | 1 | -19 | 13 | -4
O=C(c1cccc(N2CCCC2=O)c1)N1CCN(c2ccccc2)CC1 | 3 | 1 | -31* | -4 | -3
COC(=O)c1cc(S(=O)(=O)Nc2nn(C)c3cccc(F)c23)oc1C | -16 | 0 | -40* | -5 | 4
CC(=O)CSc1nc(-c2ccccc2)[nH]c1S(=O)(=O)c1ccc(C)cc1 | 2 | -1 | -9 | . | 0
CS(=O)(=O)Nc1cccc(NC(=O)C2Cc3c(-c4ccccc4)ccnc3O2)c1 (stereo not given) | -11 | . | . | -25 | .
Cc1cc(C)c(C(=O)N2CCCC(N3CCN(c4cccc(C(F)(F)F)c4)CC3)C2)o1 (stereo not given) | -5 | 5 | -25 | -54* | -4
Cc1nc2ccccn2c1C(=O)/C=C/c1cccc([N+](=O)[O-])c1 | -4 | 4 | 4 | 4 | 1
O=c1oc2ccccc2c(N2CCN(c3ccccc3F)CC2)c1CN1CCCC1 | -13 | -1 | -4 | . | 4
COc1ccc(C(=O)C2CCCN(S(=O)(=O)C(C)C)C2)c(C)c1 (stereo not given) | -1 | 8 | -9 | 15 | -1
Cc1cc(C)n(CCc2nc3c4ccccc4nc(SCc4ccc(F)cc4)n3n2)n1 | 9 | 3 | -4 | . | -2
CCO[C@@H]1OC(C(N)=O)=C[C@H](c2ccc3c(c2)OCO3)[C@H]1CCCO | 2 | -5 | -34* | -18 | 3
CCCCC(CC)COC(=O)CC(C(=O)OCC(CC)CCCC)S(=O)(=O)O (stereo not given) | -6 | . | . | . | .
COc1ccc(C2N(C(=O)CN3CCCC3)CCCN2S(=O)(=O)c2ccccc2)cc1 (stereo not given) | 0 | 32* | 8 | 4 | 3
CCc1noc(C)c1C(=O)N1CCN(c2cccc(C)c2C)CC1 | 1 | 4 | -31* | ? | -6
CSc1ccc(OC2(C)CCN(Cc3ccc4c(c3)OCCO4)C2)cc1 (stereo not given) | -14 | . | . | ? | .
COc1ccc(S(=O)(=O)NCc2ccc3c(c2)CCN3C(C)=O)cc1OC | 3 | 1 | 14 | . | -2
CCOC(=O)c1csc(NC(=O)C2=COCCO2)n1 | 12 | 2 | -15 | 11 | -6
